Where “and” joins values, the source holds several entries; their conditions need not be identical. Equal entries are not always repeated. Records with an inconclusive call do not appear. Calls of active or inactive are those of the source. Calls come from the whole dose curve; as a rule, active = well fitted curve in the direction sought with a large enough effect; inconclusive = small, poorly fitted or top-dose-only effect, or another doubt; inactive = no such curve, though single readings can be large; an effect the other way counts as inactive or inconclusive.
How the values were obtained:
[1] = Cellular Toxicity (caspase-3) H-4-II-E (AID 663); settings: H-4-II-E rat hepatoma; Potency: caspase-3 activation; caspase-3 activation: at 92.2 µM (top of the series), scaled: DMSO 0%, 100 µM tamoxifen 100%;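 note: cells exposed to compound for 16 hr before readout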
Summary of the method: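 H-4-II-E rat hepatoma, 1500 cells/well, 5 hr settle at 37 °C; compound 16 hr, 37 °C, complete medium; Caspase-Glo 3/7, 20 min RT; luminescence. DMSO = 0%, 100 uM tamoxifen = 100%; Hill-equation AC50.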

[2] = Cellular Toxicity (caspase-3) Hek293 (AID 664); settings: HEK293 caspase-3 activation, DMSO = 0%, 100 µM tamoxifen = 100%; at 92.2 µM (top of the series);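 note: cells exposed to compound for 16 h at 37 °C before readout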
Summary of the method: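 qHTS, HEK293 (human embryonic kidney), 16 h cpd exposure in complete medium. Caspase-3/7 activation = luminescence increase; normalized to DMSO/100 uM tamoxifen; Hill-fit AC50.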

[3] = Cellular Toxicity (caspase-3) N2a (AID 665); settings: Potency: caspase-3 activation;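 note: compound exposure lasted 16 h at 37 °C before readout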
Summary of the method: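 Caspase-3/7 activation, measured as increased luminescence from aminoluciferin release, is quantified in mouse N2a cells exposed to compounds for 16 h. Values are normalized to DMSO and 10 uM staurosporine, with AC50 derived by Hill modelling.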

[4] = Cellular Toxicity (caspase-3) NIH 3T3 (AID 666);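 note: caspase signal read after 16 h compound exposure; 0% = DMSO basal and 100% = 100 µM tamoxifen stimulation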
Summary of the method: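 Cells were plated at 1000 per well and incubated 5 hr at 37°C, then compound was added for 16 hr. Caspase-Glo 3/7 reagent followed for 20 min at room temperature before luminescence was read.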

[5] = Cellular Toxicity (caspase-3) Renal Proximal Tubule (AID 667);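 note: cells exposed to compound for 16 hours at 37 °C before detection; 0% = DMSO basal and 100% = 10 µM staurosporine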
Summary of the method: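 AC50 derived by standard Hill fit of concentration-response data, normalized between DMSO basal and 10 uM staurosporine as 100% stimulation. Cells: primary rat kidney proximal tubule, 16 h treatment at 37 °C.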

[6] = Cell Viability - LYMP2-001 (AID 921);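 note: cells exposed to compound for 24 h at 37 °C; 0% = DMSO only and full inhibition = tetraoctylammonium bromide control wells; nearly all actives have a fitted effect of over 70% in size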
Summary of the method: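 Steps: seed 2500 lymphoblastoid cells/well; 5 hr, 37 C; add compound; 24 hr, 37 C; CellTiter-Glo reagent, 30 min room temperature; read luminescence. Concentration-response modeled by Hill equation for AC50.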

[7] = MultiTox-Fluor Cytotoxicity Assay - LYMP1-001 - Dead Cells (AID 946);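 note: 0% = DMSO and 100% = tetraoctylammonium bromide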
Summary of the method: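 LYMP1-001 lymphoblastoid cells (2500/well) treated 16 h at 37 C. Dead-cell protease cleavage of bis-AAF-R110 read at Ex/Em 485/520. Normalized to DMSO and 15 uM tetraoctylammonium bromide; AC50 from Hill fits.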

[8] = MultiTox-Fluor Cytotoxicity Assay - LYMP1-001 - Live Cells (AID 947);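 note: 0% = DMSO only and full inhibition = tetraoctylammonium bromide control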
[9] = Cell Viability - LYMP1-002 - Assay at 16 hr (AID 948);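 note: 0% = DMSO alone and full effect = 92 µM tetraoctylammonium bromide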
Summary of the method: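 Seed 2500 LYMP1-002 cells per well in complete medium and hold 5 hr at 37 C. Add compound across a concentration series and incubate 16 hr at 37 C. Add CellTiter-Glo, wait 30 min at room temperature, read luminescence.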

[10] = MultiTox-Fluor Cytotoxicity Assay - LYMP1-002 - Live Cells (AID 955); note: % is set by controls: 0 for no effect and ±100 for the full control effect
Summary of the method: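 Cells were seeded at 2500 per well and incubated 5 hr. Compounds were then added for 16 hr at 37 C, followed by MultiTox-Fluor reagent for 60 min at room temperature and fluorescence reading of viable-cell protease signal.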

[11] = MultiTox-Fluor Cytotoxicity Assay - LYMP1-002 - Dead Cells (AID 960);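 note: 0% = DMSO and 100% = tetraoctylammonium bromide; nearly all actives have a fitted effect of over 60% in size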
Summary of the method: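 Cells were plated, rested 5 hr, then treated with compound dilution series for 16 hr at 37 C. After adding substrate reagent and 60 min at room temperature, dead-cell protease fluorescence gave concentration-response curves fitted by the Hill equation.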

[12] = MultiTox-Fluor Cytotoxicity Assay - LYMP1-003 - Dead Cells (AID 961);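 note: 0% = DMSO and 100% = tetraoctylammonium bromide; nearly all actives have a fitted effect of over 70% in size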
Summary of the method: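 LYMP1-003 human lymphoblastoid cells (2500/well) exposed to compound 16 h at 37 C in complete medium; dead-cell protease read with bis-AAF-R110 fluorescence (Ex/Em 485/520) after 60 min at room temperature. Normalized to DMSO and 15 uM tetraoctylammonium bromide; AC50 from Hill fit.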

[13] = MultiTox-Fluor Cytotoxicity Assay - LYMP1-003 - Live Cells (AID 962);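 note: 0% = DMSO only and full loss = 92 µM tetraoctylammonium bromide; cytotoxic hits lower the live-cell protease signal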
Summary of the method: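 Acute cytotoxicity is scored as a drop in live-cell protease activity in human lymphoblastoid LYMP1-003 cells after 16 hr compound exposure at 37 C. AC50 values come from Hill-equation modelling of concentration-response data.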

[14] = Cell Viability - LYMP1-003 - Assay at 24 hr (AID 963);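 note: plate controls were DMSO only for no effect and tetraoctylammonium bromide positive control for full effect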
Summary of the method: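 Cytotoxicity is scored as a concentration-dependent fall in ATP-linked luciferase signal in human lymphoblastoid LYMP1-003 cells treated 24 hr at 37 C in complete culture medium.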

[15] = Cell Viability - LYMP1-003 - Assay at 40 hr (AID 964); note: % is set by controls: 0 for no effect and ±100 for the full control effect; nearly all actives have a fitted effect of over 60% in size
Summary of the method: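 Luminescent ATP signal (CellTiter-Glo) served as the viability read-out after 40 hr compound treatment of human lymphoblastoid LYMP1-003 cells at 37 C. Decreases in ATP were fitted with the Hill equation to give AC50.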

[16] = Cell Viability - LYMP2-003 (AID 965);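 note: cells exposed to compounds for 24 h before reading; 0% = DMSO only and full effect = 92 µM tetraoctylammonium bromide; nearly all actives have a fitted effect of over 50% in size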
Summary of the method: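 Seed 2500 lymphoblastoid cells/well; incubate 5 hr, 37 C; add compounds; incubate 24 hr, 37 C; add CellTiter-Glo, 30 min RT; read luminescence. AC50 from Hill fit.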

[17] = Cell Viability - LYMP2-004 (AID 966);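 note: plate controls were DMSO only for no effect and tetraoctylammonium bromide control for full effect; nearly all actives have a fitted effect of over 65% in size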
Summary of the method: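 qHTS cytotoxicity: human lymphoblastoid line, 24 hr compound treatment, 37 C, complete medium. Viability read as cellular ATP via luciferase luminescence; tetraoctylammonium bromide served as positive control.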

[18] = Cell Viability - LYMP2-005 (AID 967);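 note: cells exposed to compound for 24 h at 37 °C; plate controls were DMSO only for no effect and 92 µM tetraoctylammonium bromide control for full effect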
Summary of the method: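 Acute cytotoxicity is scored as a concentration-dependent drop in intracellular ATP in human lymphoblastoid LYMP2-005 cells after 24 h compound treatment. ATP is quantified by luciferase luminescence, and AC50 is derived by Hill-equation modelling.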

[19] = Cell Viability - LYMP2-009 (AID 968);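 note: cells exposed to compound for 24 h at 37 °C; 0% = DMSO alone and the full-kill end = tetraoctylammonium bromide at 92 µM; nearly all actives have a fitted effect of over 55% in size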
[20] = Cell Viability - LYMP2-011 (AID 969);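 note: 0% = DMSO only and full inhibition = 92 µM tetraoctylammonium bromide; nearly all actives have a fitted effect of over 60% in size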
Summary of the method: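 In this qHTS cytotoxicity format, compounds are tested across concentrations on human lymphoblastoid cells in complete medium for 24 hours at 37 C. Viability is taken as cellular ATP measured by luciferase luminescence.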

[21] = Cell Viability - LYMP2-013 (AID 970);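 note: cells exposed to compound for 24 h at 37 °C; 0% = DMSO only and full inhibition = tetraoctylammonium bromide control; nearly all actives have a fitted effect of over 55% in size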
Summary of the method: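 Cytotoxicity is scored as a concentration-dependent drop in intracellular ATP in human lymphoblastoid cells after 24 hr compound exposure at 37 C. ATP is quantified by luciferase luminescence, and AC50 values come from Hill-equation modeling.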

O=C(/C=C/c1ccc(O)c(O)c1)OC1C[C@](O)(C(=O)O)C[C@@H](O)[C@H]1O (stereo partly specified)
inactive: caspase-3 activation [1] 0.575% and -0.278% | caspase-3 activation [2] 0.862% and -1.58% | Potency [3] | Potency [4] | outcome [5] | Potency [6] | Potency [7] | Potency [8] | Potency [9] | Potency [10] | Potency [11] | Potency [12] | Potency [13] | Potency [14] | Potency [15] | Potency [16] | Potency [17] | Potency [18] | Potency [19] | Potency [20] | Potency [21]
